# PLC-gamma1 inh: blocks human PLC-gamma1 enzyme activity; P19174; purified PLC-gamma1, fluorogenic substrate, fluorescence; inhibition, % at 12.2 µM; 0.84% of 370,000 active; in the data active = inhibition above about 9.5%
# PLCb3 inh: inhibitors of human phospholipase C beta3 | AID 720704 | Purified PLC-beta3, fluorogenic substrate, fluorescence | inhibition, % at 12.2 µM | Q01970 | 0.18% of 370,000 active; in the data active = inhibition above about 11%
# M18AAP inhibitor: blocks P. falciparum M18 aspartyl aminopeptidase; inhibition, % at 7.35 µM; recombinant PfM18AAP, H-Glu-NHMec fluorogenic cleavage; 1.2% of 290,000 active; AID 1822;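 active = inhibition above the campaign mean inhibition over all tested compounds plus 3 SD, cut at about 28% in these data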
# Rce1 inh: yeast Ras-converting enzyme inhibition; Q03530; yeast membranes, quenched prenylated peptide cleavage fluorescence; calls only; 0.27% of 290,000 active;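 active = fall in fluorescence gain of 50% or more versus controls, with final raw signal at or below 3038400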
# NPR1 activator: GC-A (human) enzyme activation; HEK293 GC-A cells, cGMP TR-FRET, EC30 ANP; 0% at EC30 ANP, 100% saturating ANP; AID 1671463; 0.14% of 370,000 active; activation, % at 10 µM; in the data active = activation above about 40%
# GC-B act: GC-B (human) receptor activation. P20594. HEK293-GC-B cells, CNP EC30, cGMP TR-FRET; 0% at EC30 CNP, 100% saturating CNP. activation, % at 10 µM. 0.11% of 370,000 active. AID 1920062;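 active = activation at 10 µM reaching about 35% in either raw or pattern-adjusted values, limit read from the data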
# Target sequence (P20594 whole entry, looked up): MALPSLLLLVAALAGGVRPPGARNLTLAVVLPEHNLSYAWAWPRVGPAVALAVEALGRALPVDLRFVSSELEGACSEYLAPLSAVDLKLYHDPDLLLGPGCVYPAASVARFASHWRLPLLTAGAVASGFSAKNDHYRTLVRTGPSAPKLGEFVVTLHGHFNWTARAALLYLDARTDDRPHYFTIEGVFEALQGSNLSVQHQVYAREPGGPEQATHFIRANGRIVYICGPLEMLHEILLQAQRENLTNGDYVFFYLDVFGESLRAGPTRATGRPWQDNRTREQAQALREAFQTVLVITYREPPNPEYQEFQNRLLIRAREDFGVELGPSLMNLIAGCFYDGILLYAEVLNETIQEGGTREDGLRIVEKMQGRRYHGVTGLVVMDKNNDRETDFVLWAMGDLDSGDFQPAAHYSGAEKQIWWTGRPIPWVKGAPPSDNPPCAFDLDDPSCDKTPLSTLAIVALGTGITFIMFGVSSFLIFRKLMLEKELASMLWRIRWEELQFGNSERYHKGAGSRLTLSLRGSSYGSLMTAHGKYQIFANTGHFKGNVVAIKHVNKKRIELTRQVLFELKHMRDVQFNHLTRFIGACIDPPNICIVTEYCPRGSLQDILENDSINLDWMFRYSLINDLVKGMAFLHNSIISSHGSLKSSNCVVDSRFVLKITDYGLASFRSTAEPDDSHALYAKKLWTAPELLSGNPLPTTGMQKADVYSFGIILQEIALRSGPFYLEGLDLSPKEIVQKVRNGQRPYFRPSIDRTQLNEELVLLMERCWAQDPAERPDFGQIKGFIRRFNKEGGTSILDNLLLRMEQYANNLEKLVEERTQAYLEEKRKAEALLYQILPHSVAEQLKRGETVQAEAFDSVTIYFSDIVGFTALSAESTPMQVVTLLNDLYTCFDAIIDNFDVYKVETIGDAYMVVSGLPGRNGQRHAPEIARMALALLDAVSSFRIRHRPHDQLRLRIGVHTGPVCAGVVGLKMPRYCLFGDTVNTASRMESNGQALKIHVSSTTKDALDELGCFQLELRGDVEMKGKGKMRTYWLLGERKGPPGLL
# Numbers stand for hits; 0 = inactive; - = no result given; + = active, no number. Hits are enriched below; roughly 2.2% of the tested compounds scored in any of these assays.
SMILES,PLC-gamma1 inh,PLCb3 inh,M18AAP inhibitor,Rce1 inh,NPR1 activator,GC-B act
Cc1ccc(C2=CCN(C)C(=O)N2c2ccc(Br)cc2)cc1,0,0,-,-,0,0
CCOc1ccc(-c2c(C(=O)N/N=C/c3cccs3)nnn2-c2nonc2N)cc1,0,0,0,+,0,0
COc1ccc(N2CCN(c3ccc(NC(=O)/C=C\C(=O)O)cc3)CC2)cc1,0,0,31,0,0,0
O=C1C=C(c2ccc(F)cc2OCc2ccccc2)C[C@@H](c2ccc(Cl)cc2)C1,0,0,-,-,0,0
CC(C)(C)OC(=O)NCc1ccccc1/C=C/S(=O)(=O)NCc1ccccc1,0,0,-,-,0,0
Brc1ccc(OCCOCCN2CCOCC2)cc1,0,0,0,0,0,0
O=C(NNc1nc2ccccc2s1)Nc1ccccc1,0,0,29.0,0,0,0
Cc1cc(C(F)(F)F)cc(NNC(=O)NC(=O)c2ccccc2Cl)n1,0,0,30.6,0,0,0
Oc1ccccc1C(=S)N1CCN(c2cccc(Cl)c2)CC1,0,0,29.6,0,0,0
COc1ccc(CCNC(=O)c2cc3c(C)nn(-c4ccccc4)c3s2)cc1OC,0,0,-,-,0,0
Cc1c(C)n(C(=O)CSc2nncn2C)c2ccccc12,0,0,0,0,0,0
O=C(N/C(=C\c1ccc(Cl)cc1)C(=O)N1CCOCC1)c1ccc([N+](=O)[O-])cc1,15.2,0,0,0,0,0
CC(Cl)C(=O)N1CCC(C(=O)NC2CCCc3ccccc32)CC1 (stereo not given),0,0,-,-,0,0
CCOc1ccccc1NC(=S)N1CCN(c2ccc(O)cc2)CC1,0,0,30,0,0,0
COC1=C(OC)C(=O)C(Sc2ccc3ccccc3c2)=CC1=O,0,0,-,-,40,0
O=C(CSc1nnnn1-c1ccccc1)Nc1ccc(Cl)cn1,0,0,0,0,0,0
O=C(O)C1CSC(c2coc3ccccc3c2=O)N1 (stereo not given),0,0,29,0,0,0
CN(C)CCNC(=O)c1ccc(COc2ccc(Cl)cc2Cl)cc1,0,0,0,0,47,0
CC1(C)Oc2ccc(C(=O)N3CCCC3)cc2N(CC(=O)NCc2ccccc2)C1=O,0,0,0,0,0,0
Cc1ccc(-n2c(C)n[nH]c2=S)cc1,0,0,30.2,0,0,0
O=C(NCCc1c[nH]c2ccccc12)OCc1cn(Cc2ccc(C(F)(F)F)cc2)nn1,0,0,-,-,0,0
CCC1(O)C(=O)OCc2c1cc1n(c2=O)Cc2cc3cc(O)ccc3nc2-1 (stereo not given),0,0,-,-,56,0
O=C1NC(Cc2ccc(O)cc2)c2nc3cc(F)c(F)cc3c(=O)n2-c2cc3ccccc3cc21 (stereo not given),0,0,-,-,0,38.0
COc1ccccc1NC(=O)CN(c1ccc(C23CC4CC(CC(C4)C2)C3)cc1)S(C)(=O)=O,0,0,0,+,0,0
CCCC1CCC2(CC1)CCC2OC(=S)Nc1ccc(Cl)cc1 (stereo not given),0,0,-,-,0,0
SMILES,PLC-gamma1 inh,PLCb3 inh,M18AAP inhibitor,Rce1 inh,NPR1 activator,GC-B act
C[C@@H]1CN([C@H](C)CO)C(=O)c2cc(NC(=O)Nc3ccc(F)cc3)ccc2O[C@@H](C)CCCCO[C@@H]1CN(C)C(=O)CCCN(C)C,0,0,-,-,0,0
O=C(CSc1nnc(COc2ccccc2)n1-c1ccc(Cl)cc1)Nc1ccccc1-c1ccccc1,0,0,-,-,0,0
CCN1CCCCC(NC(=O)c2ccccc2C)C1=O (stereo not given),0,0,-,-,0,0
O=C1CCN(N=Nc2cccc(Cl)c2)N1,-,-,31.3,0,-,-
CCc1c(Cc2cccc(F)c2)ncn1CCc1ccccc1OC,0,0,-,-,0,0
CC(C)CNS(=O)(=O)/C=C/c1cc2c(cc1CNC(=O)OC(C)(C)C)OCO2,0,0,-,-,0,0
CC(C)C[C@H]1COc2cccc(F)c2S(=O)(=O)N1Cc1cn(CCC2OCCCO2)nn1,0,0,-,-,0,0
COC(OC)C(C)NC(=O)NC(=O)c1ccccc1Cl (stereo not given),0,0,0,0,0,0
CSc1nc2[nH]ncc2c(=O)n1-c1ccccc1,0,0,61,0,0,0
CN(C)S(=O)(=O)c1cccc(C(=O)N/N=C\c2ccccc2[N+](=O)[O-])c1,0,0,-,-,0,0
COc1nc(OC)nc(N2CCC(C(=O)NCc3ccccc3OC)CC2)n1,0,0,-,-,0,0
COC(=O)c1sccc1NC(=O)CSc1nnnn1-c1ccccc1C,0,0,0,+,0,0
C[C@H]1[C@@H](OC(=O)NCc2ccc(Cl)cc2)CC[C@@]23CCCN2C(=O)CCC[C@@H]13,0,0,-,-,0,0
CC(C)NC(=O)c1cc2cc(Br)ccc2oc1=O,0,0,0,0,0,0
O=C(N[C@@H](Cc1cccnc1)C(=O)N1CCC[C@H]1C(=O)NCCc1ccccc1Cl)C1CCCC1,0,0,-,-,0,0
CC(=O)c1ccc([C@H](O)[C@@H](C(=O)N(C)c2ccccc2)C2CC2)cc1,0,0,-,-,0,0
CCOC(=O)c1oc2ccc(CNC(C)(C)C)c(Cl)c2c1C,12.2,0,0,0,0,0
COc1ccc(OC)c(-n2c(SCC(=O)Nc3cccc(S(N)(=O)=O)c3)nc3ccccc3c2=O)c1,0,0,0,0,0,37
O=C1NC(Cc2ccc(O)cc2)c2nc3ccc(F)cc3c(=O)n2-c2cc3ccccc3cc21 (stereo not given),0,0,-,-,0,65.1
CC(=O)N1Cc2ccccc2CC1C(=O)N1CCN(c2ccccc2)CC1 (stereo not given),0,0,0,0,0,78
CCc1ccccc1N1CSC2=C(C#N)C(c3cc(OC)c(OC)cc3OC)CC(=O)N2C1 (stereo not given),0,0,37.3,0,0,0
CCN1CCN(c2cc(C)c3cc(NC(=O)c4ccc(OC)c(OC)c4)ccc3n2)CC1,0,0,0,0,0,47
CCOCCCNC(=O)c1ccc2c(c1)N(Cc1ccccc1)C(=O)CS2=O (stereo not given),0,0,28,0,0,0
C=CCNC(=O)c1cc2c(=O)n3cc(C)ccc3nc2nc1NCC1CCCO1 (stereo not given),-,-,0,+,-,-
CCn1c(-c2ccsc2)nc2c1c(=O)[nH]c(=O)n2Cc1ccccc1,0,0,0,0,0,42
O=C(N/N=C/C1CC=CCC1)c1ccc(O)cc1O (stereo not given),0,0,0,+,0,0
O=S(=O)(c1ccc(-c2csc(Nc3ccc(F)cc3)n2)cc1)N1CCCC1,0,0,0,+,0,0
CCOC(=O)COc1nc2c(c(-c3ccco3)c1C#N)CCc1ccccc1-2,0,0,0,0,0,0
